Reference: PubChem BioAssay (NCATS)
Values joined by “and” are separate entries in the source; they are usually repeats but may differ in a detail not shown here. Equal entries are not always repeated. Active and inactive are the calls of the source. Unless noted, calls follow the shape of the full dose curve.

What was measured:
[1] = Cell Viability - NIH 3T3 (AID 541; active = well fitted curve in the direction sought with a large enough effect; inconclusive = small, poorly fitted or top-dose-only effect, or another doubt; inactive = no such curve, though single readings can be large; an effect the other way counts as inactive or inconclusive;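 also: cells exposed to compound for 40 hours; plate controls were DMSO alone for no effect and tamoxifen positive control for full effect; nearly all actives have a fitted effect of over 25% in size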); conditions: NIH 3T3 cell viability, qHTS; activity change, negative = cytotoxicity: at 92.2 µM (top of the series)
How it was run: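 Intracellular ATP (CellTiter-Glo luminescence, 20 min at room temperature) measured after 40 hr compound exposure at 37 °C of 1000 NIH 3T3 mouse fibroblasts/well in complete medium; AC50 derived by Hill-equation modelling of qHTS concentration-response curves.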

[2] = Cell Viability - SH-SY5Y (AID 544; active = well fitted curve in the direction sought with a large enough effect; inconclusive = small, poorly fitted or top-dose-only effect, or another doubt; inactive = no such curve, though single readings can be large; an effect the other way counts as inactive or inconclusive;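 also: cells exposed to compound for 40 hours; nearly all actives have a fitted effect of over 55% in size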); conditions: SH-SY5Y neuroblastoma cell viability; viability change, negative = cytotoxic: at 92.2 µM (top of the series)
How it was run: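 Cytotoxicity measured via ATP-dependent luciferase luminescence (CellTiter-Glo) following 40 h, 37 °C exposure of 1500 SH-SY5Y cells per well. Concentration-response data were fitted with the standard Hill equation to give AC50.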

[3] = Cellular Toxicity (caspase-3) Jurkat (AID 655; active = well fitted curve in the direction sought with a large enough effect; inconclusive = small, poorly fitted or top-dose-only effect, or another doubt; inactive = no such curve, though single readings can be large; an effect the other way counts as inactive or inconclusive;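 also: cells exposed to compound for 16 h at 37 °C before reading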); conditions: Jurkat caspase-3 activation, luminescence; caspase-3 activation: at 92.2 µM (top of the series), DMSO = 0%, tamoxifen = 100%
How it was run: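 5000 Jurkat cells/well; compound 16 hr, 37 °C; Caspase-Glo 3/7 added, 20 min RT; luminescence read. Norm: DMSO = 0%, tamoxifen 100 uM = 100%. AC50, Hill model.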

[4] = molecular target: Estrogen receptor (Homo sapiens) (UniProt P03372); experiment: qHTS assay for small molecule antagonists of estrogen receptor alpha signaling (AID 588513; active = well fitted curve in the direction sought with a large enough effect in the signal ratio, with a control signal flat, not every such curve was filed as active; inconclusive = small, poorly fitted or top-dose-only effect, or effect the other way, or a change in a side signal; inactive = no such curve, though single readings can be large or run the other way; the % refers to the signal ratio; also: potency is read from the fitted curve at half-maximal effect)
Chain of Estrogen receptor (Homo sapiens) (P03372 whole entry, looked up): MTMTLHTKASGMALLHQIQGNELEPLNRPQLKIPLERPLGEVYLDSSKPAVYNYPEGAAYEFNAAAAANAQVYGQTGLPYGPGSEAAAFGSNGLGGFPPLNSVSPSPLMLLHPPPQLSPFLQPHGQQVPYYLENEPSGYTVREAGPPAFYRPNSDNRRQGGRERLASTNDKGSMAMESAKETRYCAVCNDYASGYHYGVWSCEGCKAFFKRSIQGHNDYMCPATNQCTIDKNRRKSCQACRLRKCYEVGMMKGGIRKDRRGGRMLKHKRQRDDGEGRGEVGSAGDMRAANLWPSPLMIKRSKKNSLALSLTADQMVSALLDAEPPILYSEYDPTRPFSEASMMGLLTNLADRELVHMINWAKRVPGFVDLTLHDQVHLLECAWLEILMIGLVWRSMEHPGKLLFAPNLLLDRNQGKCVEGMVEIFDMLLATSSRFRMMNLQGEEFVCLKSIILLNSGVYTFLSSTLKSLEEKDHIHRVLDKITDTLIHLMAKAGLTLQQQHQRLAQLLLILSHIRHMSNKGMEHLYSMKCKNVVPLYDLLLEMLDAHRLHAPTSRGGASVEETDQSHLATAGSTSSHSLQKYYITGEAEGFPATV
How it was run: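 Fluorescence from CCF4 substrate after 2 h at room temperature gave reporter activity; cells had been exposed to compound and 0.5nM 17-beta-estradiol for 18 h at 37 C. Hill-equation fitting yielded IC50 and maximal response.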

[5] = molecular target: Estrogen receptor (Homo sapiens) (UniProt P03372); experiment: qHTS assay for small molecule agonists of estrogen receptor alpha signaling (AID 588514);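 also: 0% = vehicle only and 100% = reference agonist; nearly all actives have a fitted effect of over 70% in size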
How it was run: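 EC50 and efficacy came from Hill fits of beta-lactamase reporter signal (CCF4 dye, 2 h at room temperature) scaled between DMSO and 20 nM 17-beta-estradiol. Agonist mode: HEK293 ER-alpha-UAS-bla cells in charcoal/dextran-stripped serum medium, 18 h compound exposure at 37 C.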

[6] = molecular target: Peroxisome proliferator-activated receptor delta (Homo sapiens) (UniProt Q03181); experiment: qHTS assay for small molecule agonists of peroxisome proliferator-activated receptor delta signaling (AID 588534);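 also: 0% = DMSO basal wells and 100% = positive control agonist at 10 µM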
Chain of Peroxisome proliferator-activated receptor delta (Homo sapiens) (Q03181 whole entry, looked up): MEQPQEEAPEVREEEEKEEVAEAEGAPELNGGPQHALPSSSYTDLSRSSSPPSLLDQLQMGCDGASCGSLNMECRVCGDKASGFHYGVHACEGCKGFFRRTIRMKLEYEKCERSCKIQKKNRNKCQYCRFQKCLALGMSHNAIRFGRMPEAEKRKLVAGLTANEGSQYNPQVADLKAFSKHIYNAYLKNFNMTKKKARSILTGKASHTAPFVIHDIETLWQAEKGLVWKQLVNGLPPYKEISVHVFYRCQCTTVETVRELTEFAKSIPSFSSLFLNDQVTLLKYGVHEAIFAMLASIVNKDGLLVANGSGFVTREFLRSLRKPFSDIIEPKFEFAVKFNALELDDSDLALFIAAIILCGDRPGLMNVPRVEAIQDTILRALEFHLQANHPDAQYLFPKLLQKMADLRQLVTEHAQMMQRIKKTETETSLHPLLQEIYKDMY
How it was run: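 Agonist-mode beta-lactamase reporter readout (CCF4 dye, 2 h at RT) after 18 h at 37 °C exposure to a titration; Hill-equation fitting gave EC50 and maximal response.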

[7] = qHTS assay for small molecule antagonists of peroxisome proliferator-activated receptor delta signaling (AID 588535; active = well fitted inhibition curve with a large enough effect in the signal ratio, with a control signal flat, not every such curve was filed as active; inconclusive = small, poorly fitted or top-dose-only effect, or effect the other way, or a change in a side signal; inactive = no such curve, though single readings can be large or run the other way; the % refers to the signal ratio;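 as to max response: cells co-treated with a PPAR-delta agonist as stimulator during compound exposure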); conditions: HEK293T PPARd-UAS-bla, beta-lactamase FRET ratio, 18 h; 460 nm channel
How it was run: (§1)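 Inhibition of PPAR-delta response element-driven beta-lactamase expression is measured in HEK293T cells exposed to a compound titration series for 18 hrs at 37 C. Half-maximal inhibition comes from Hill equation fitting.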

[8] = molecular target: Peroxisome proliferator-activated receptor delta (Homo sapiens) (UniProt Q03181); experiment: as above
How it was run: as §1

[9] = molecular target: Peroxisome proliferator-activated receptor gamma (Homo sapiens) (UniProt P37231); experiment: qHTS assay for small molecule antagonists of peroxisome proliferator-activated receptor gamma signaling (AID 588537; active = well fitted inhibition curve with a large enough effect in the signal ratio, with a control signal flat, not every such curve was filed as active; inconclusive = small, poorly fitted or top-dose-only effect, or effect the other way, or a change in a side signal; the % refers to the signal ratio;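 also: reporter cells co-stimulated with 50 nM rosiglitazone agonist during compound treatment; % of control where 0% means no effect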)
Chain of Peroxisome proliferator-activated receptor gamma (Homo sapiens) (P37231 whole entry, looked up): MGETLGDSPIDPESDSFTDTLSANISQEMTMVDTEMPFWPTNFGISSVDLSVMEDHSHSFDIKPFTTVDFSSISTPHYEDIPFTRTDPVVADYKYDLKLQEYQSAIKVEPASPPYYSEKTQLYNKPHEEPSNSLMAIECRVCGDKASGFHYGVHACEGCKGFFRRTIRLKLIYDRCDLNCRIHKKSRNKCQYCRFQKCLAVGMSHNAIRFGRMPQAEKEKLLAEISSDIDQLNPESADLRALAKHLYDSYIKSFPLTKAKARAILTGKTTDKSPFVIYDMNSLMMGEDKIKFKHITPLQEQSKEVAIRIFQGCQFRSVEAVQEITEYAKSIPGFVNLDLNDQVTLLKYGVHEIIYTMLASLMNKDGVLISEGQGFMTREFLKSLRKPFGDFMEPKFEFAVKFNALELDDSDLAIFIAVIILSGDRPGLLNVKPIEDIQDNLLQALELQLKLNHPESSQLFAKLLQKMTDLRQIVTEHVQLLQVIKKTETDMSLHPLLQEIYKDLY
How it was run: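 Compounds are tested as concentration series for inhibition of rosiglitazone-driven (50 nM) reporter expression in GeneBLAzer PPAR-gamma-UAS-bla HEK293 cells. After 16 h at 37 C, CCF4 substrate is added for 2 h at room temperature and blue/green fluorescence is measured.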

[10] = molecular target: Retinoic acid receptor RXR-alpha (Homo sapiens) (UniProt P19793); experiment: qHTS assay for small molecule agonists of retinoid X receptor alpha signaling (AID 588544);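 also: 0% = DMSO basal wells and 100% = reference agonist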
Chain of Retinoic acid receptor RXR-alpha (Homo sapiens) (P19793 whole entry, looked up): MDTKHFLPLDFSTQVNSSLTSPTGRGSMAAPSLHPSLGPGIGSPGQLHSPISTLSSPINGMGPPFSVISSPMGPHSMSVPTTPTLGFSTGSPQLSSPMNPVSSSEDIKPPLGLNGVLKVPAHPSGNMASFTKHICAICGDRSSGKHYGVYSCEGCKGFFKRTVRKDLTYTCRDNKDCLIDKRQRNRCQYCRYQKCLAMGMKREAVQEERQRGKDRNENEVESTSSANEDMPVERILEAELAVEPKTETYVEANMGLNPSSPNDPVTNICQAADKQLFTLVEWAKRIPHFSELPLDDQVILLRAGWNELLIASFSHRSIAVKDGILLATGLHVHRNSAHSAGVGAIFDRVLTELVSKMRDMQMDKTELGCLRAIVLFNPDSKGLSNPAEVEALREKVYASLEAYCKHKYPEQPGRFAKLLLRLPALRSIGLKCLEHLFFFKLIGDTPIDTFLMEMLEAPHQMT

[11] = qHTS assay for small molecule agonists of the antioxidant response element (ARE) signaling pathway (AID 651741; active = well fitted activation curve with a large enough effect in the signal ratio; inconclusive = small, poorly fitted or top-dose-only effect, or effect the other way, or a change in a side signal; the % refers to the signal ratio; also: potency is read from the fitted curve at half-maximal effect; as to activation: % of control where 0% means no effect)
How it was run: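 Reporter: beta-lactamase under ARE, stably in HepG2. Exposure: 16 h, 37 C, compounds delivered in DMSO by pin tool after 5 h cell preincubation. Readout: FRET substrate fluorescence after 2 h at RT.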

[12] = qHTS assay for small molecule activators of the p53 signaling pathway (AID 651743; active = well fitted activation curve with a large enough effect in the signal ratio, not every such curve was filed as active; inconclusive = small, poorly fitted or top-dose-only effect, or a change in a side signal; the % refers to the signal ratio; also: % of control where 0% means no effect); conditions: HCT-116 p53RE-bla, beta-lactamase FRET ratio, 16 h; activation: stronger effect = higher value
How it was run: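 Agonist-mode quantitative HTS in HCT-116 cells carrying a p53-response-element beta-lactamase reporter; 16 h compound treatment at 37 C, then FRET substrate loading for 2 h at room temperature and fluorescence read.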

[13] = qHTS assay for small molecule disruptors of the mitochondrial membrane potential - 1 hr assay (AID 651754); also: nearly all actives have a fitted effect of over 35% in size; also: potency is read from the fitted curve at half-maximal effect
How it was run: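 Mitochondrial potential in living HepG2 cells after 1 hr compound treatment at 37C was read with Mito-MPS dye added for a further 30 min. Red aggregate and green monomer fluorescence were measured; loss of potential leaves dye as cytoplasmic monomers.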

[14] = qHTS assay for small molecule disruptors of the mitochondrial membrane potential - 5 hr assay (AID 651755); also: nearly all actives have a fitted effect of over 40% in size; also: potency is read from the fitted curve at half-maximal effect
How it was run: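 Seed HepG2 overnight, add compound, incubate 5 hr at 37C and 5% CO2, stain 30 min with Mito-MPS, then measure monomer (490/535 nm) and aggregate (540/590 nm) fluorescence.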

[15] = Cell Viability - LYMP2-005 (AID 967; active = well fitted curve in the direction sought with a large enough effect; inconclusive = small, poorly fitted or top-dose-only effect, or another doubt; inactive = no such curve, though single readings can be large; an effect the other way counts as inactive or inconclusive;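 also: cells exposed to compound for 24 h at 37 °C; plate controls were DMSO only for no effect and 92 µM tetraoctylammonium bromide control for full effect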)
How it was run: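 Acute cytotoxicity is scored as a concentration-dependent drop in intracellular ATP in human lymphoblastoid LYMP2-005 cells after 24 h compound treatment. ATP is quantified by luciferase luminescence, and AC50 is derived by Hill-equation modelling.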

[16] = molecular target: Glucocorticoid receptor (Homo sapiens) (UniProt P04150); experiment: qHTS assay for small molecule agonists of glucocorticoid receptor signaling (AID 588532; active = well fitted curve in the direction sought with a large enough effect in the signal ratio, with a control signal flat; inconclusive = small, poorly fitted or top-dose-only effect, or a change in a side signal; inactive = no such curve, though single readings can be large or run the other way; the % refers to the signal ratio;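 also: 100% = dexamethasone at 0.1 µM and 0% = DMSO only wells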); conditions: HeLa MMTV-bla, beta-lactamase ratio, agonist, 18 h; stronger effect = higher value; percent of dexamethasone control, DMSO zero
Chain of Glucocorticoid receptor (Homo sapiens) (P04150 whole entry, looked up): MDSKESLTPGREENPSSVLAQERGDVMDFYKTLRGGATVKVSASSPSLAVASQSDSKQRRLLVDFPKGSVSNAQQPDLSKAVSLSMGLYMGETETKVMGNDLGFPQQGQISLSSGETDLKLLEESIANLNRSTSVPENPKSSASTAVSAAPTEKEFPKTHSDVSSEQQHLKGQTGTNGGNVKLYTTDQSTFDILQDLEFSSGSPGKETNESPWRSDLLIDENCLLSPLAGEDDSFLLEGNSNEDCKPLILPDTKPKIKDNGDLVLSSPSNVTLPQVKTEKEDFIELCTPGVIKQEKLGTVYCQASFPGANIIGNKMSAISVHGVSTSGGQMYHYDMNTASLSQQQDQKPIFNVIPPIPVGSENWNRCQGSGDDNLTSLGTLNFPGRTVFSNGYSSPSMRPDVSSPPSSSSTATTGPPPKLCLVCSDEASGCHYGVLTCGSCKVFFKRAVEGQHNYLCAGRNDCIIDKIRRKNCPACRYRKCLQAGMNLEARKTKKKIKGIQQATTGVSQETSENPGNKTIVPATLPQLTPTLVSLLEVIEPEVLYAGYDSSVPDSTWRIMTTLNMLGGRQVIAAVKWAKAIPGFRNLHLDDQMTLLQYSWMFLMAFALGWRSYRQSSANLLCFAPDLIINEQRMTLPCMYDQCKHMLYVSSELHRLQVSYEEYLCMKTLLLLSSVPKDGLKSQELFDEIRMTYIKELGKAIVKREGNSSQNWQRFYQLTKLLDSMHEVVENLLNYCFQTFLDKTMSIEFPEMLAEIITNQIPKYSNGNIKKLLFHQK
How it was run: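 Stimulation of a glucocorticoid response element-driven beta-lactamase gene was measured in HeLa cells. Responses were scaled between DMSO basal and 0.1 uM dexamethasone, then fitted for half-maximal stimulation.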

[17] = molecular target: Glucocorticoid receptor (Homo sapiens) (UniProt P04150); experiment: qHTS assay for small molecule antagonists of glucocorticoid receptor signaling (AID 588533; active = well fitted inhibition curve with a large enough effect in the signal ratio, with a control signal flat, not every such curve was filed as active; inconclusive = small, poorly fitted or top-dose-only effect, or effect the other way, or a change in a side signal; the % refers to the signal ratio;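 also: cells stimulated with 2 nM dexamethasone as agonist; % is scaled to controls: 0 for no effect and ±100 for the full control effect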)
How it was run: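 Antagonist-mode qHTS: compound titrations added to GRE-bla HeLa cells, then dexamethasone 2 nM final; 18 h, 37 C. CCF4 FRET fluorescence normalized to dexamethasone and DMSO; IC50 from Hill fit.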

[18] = molecular target: Bile acid receptor (Homo sapiens) (UniProt Q96RI1); experiment: qHTS assay for small molecule antagonists of farnesoid X receptor signaling (AID 588526); also: % is scaled to controls: 0 for no effect and ±100 for the full control effect
Chain of Bile acid receptor (Homo sapiens) (Q96RI1 whole entry, looked up): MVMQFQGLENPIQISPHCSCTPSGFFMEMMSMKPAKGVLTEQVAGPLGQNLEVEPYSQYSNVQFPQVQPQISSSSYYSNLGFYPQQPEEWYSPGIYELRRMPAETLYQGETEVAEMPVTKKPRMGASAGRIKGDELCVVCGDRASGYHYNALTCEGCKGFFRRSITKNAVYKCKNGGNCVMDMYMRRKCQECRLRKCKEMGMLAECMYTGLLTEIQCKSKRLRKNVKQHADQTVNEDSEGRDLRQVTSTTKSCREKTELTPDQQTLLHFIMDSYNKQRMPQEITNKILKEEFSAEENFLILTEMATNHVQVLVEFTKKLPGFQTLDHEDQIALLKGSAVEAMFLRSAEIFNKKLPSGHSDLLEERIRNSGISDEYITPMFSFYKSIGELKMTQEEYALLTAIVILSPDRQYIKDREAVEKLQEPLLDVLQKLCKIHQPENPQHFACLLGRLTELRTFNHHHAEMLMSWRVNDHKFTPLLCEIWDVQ
How it was run: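 Concentration-response titrations were fitted to the Hill equation for half-maximal inhibition and maximal response, with data normalised to 50 uM chenodeoxycholic acid and DMSO control wells. Cells: FXR-UAS-bla HEK293T, dialyzed FBS.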

[19] = qHTS assay for small molecule activators of the nuclear factor-kappa B (NF-kB) signaling pathway (AID 651749; active = well fitted activation curve with a large enough effect in the signal ratio; inconclusive = small, poorly fitted or top-dose-only effect, or a change in a side signal; the % refers to the signal ratio; also: % of control where 0% means no effect); conditions: NF-kB-bla ME-180 cells, beta-lactamase FRET ratio, 16 h; stronger effect = higher value
How it was run: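 Human ME-180 cervical cells with an NF-kB-bla construct; compounds added via 23 nL pin transfer, DMSO as vehicle; incubation 16 hr. Reporter activity measured by FRET disruption.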

[20] = Cell Viability - BJ (AID 421); conditions: BJ fibroblast viability, qHTS;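 also: potency is read from the fitted curve at half-maximal effect; cells exposed to compound for 40 hours at 37 °C before readout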
How it was run: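 Cytotoxicity in human BJ foreskin fibroblasts is scored as loss of cellular ATP after a 40-hour exposure, measured by luciferase luminescence. Controls are DMSO and 100 uM tamoxifen.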

CN(C)c1ccc(N)cc1
active: activity change, negative = cytotoxicity [1] -87% | viability change, negative = cytotoxic [2] -91.2% | Potency [4] 31.6 µM [inconclusive] | Potency [11] 33.5 µM | Potency [13] 29.8 µM | Potency [14] 29.8 µM
-7.4%: max response [7]
inactive: caspase-3 activation [3] -4.87% | Potency [5] | outcome [6] | outcome [8] | Potency [9] | outcome [10] | activation [12] -3.55%

Nc1cc(Cl)ccc1Cl
inactive: Potency [2] | Potency [15] | activation [16] -3.66% | outcome [17] | outcome [6] | outcome [10] | Potency [13] | Potency [14]

ClC(Br)Br
2.53%: max response [7]
inactive: Potency [1] | caspase-3 activation [3] 0.0387% | Potency [15] | Potency [4] | outcome [18] | outcome [17] | outcome [6] | outcome [8] | Potency [9] | outcome [10] | activation [12] 6.47% | activation [19] 1.19% | Potency [14]

C=C(C)CCl
inactive: Potency [2] | caspase-3 activation [3] -0.765% | Potency [15] | Potency [4] | Potency [5] | outcome [18] | activation [16] 15.7% | outcome [17] | outcome [6] | outcome [8] | outcome [10] | Potency [11] | activation [12] -3.39% | activation [19] -0.185% | Potency [13]
2.33%: max response [7]

NC1CCC(CC2CCC(N)CC2)CC1 (stereo not given)
-9.87%: max response [7]
inactive: Potency [2] | caspase-3 activation [3] 0.418% | Potency [15] | Potency [4] | Potency [5] | outcome [18] | activation [16] 2.97% and -18.9% | outcome [17] | outcome [6] | outcome [8] | Potency [9] | Potency [11] | activation [12] -3.72% and -4.21% | activation [19] -0.779% and -0.659% | Potency [13]

CN(C)C(=O)Nc1cccc(C(F)(F)F)c1
-0.756% and 6.11%: max response [7]
inactive: Potency [20] > 92 µM | Potency [1] | Potency [2] | caspase-3 activation [3] 2.52% | outcome [6] | outcome [8] | Potency [9] | outcome [10] | Potency [11] | activation [12] 0.966% and 0.726% | activation [19] 0.0409% and 1.96% | Potency [13] | Potency [14]

O=[N+]([O-])c1ccc(O)c([N+](=O)[O-])c1
inactive: Potency [20] > 92 µM | Potency [2] | Potency [15] | Potency [4] | Potency [9] | outcome [10] | activation [19] 3.32%
active: Potency [11] 66.8 µM | Potency [13] 21.1 µM | Potency [14] 37.6 µM

ClC(Cl)(Cl)C(Cl)(Cl)Cl
inactive: Potency [20] > 92 µM | Potency [1] | Potency [2] | Potency [15] | Potency [4] | activation [16] 5.68% | outcome [17] | Potency [9] | outcome [10] | activation [12] -2.98% | activation [19] 0.631% | Potency [13] | Potency [14]
